Assay [1] in a line: qHTS assay for identifying genotoxic compounds that show differential cytotoxicity against isogenic chicken DT40 cell lines with known DNA damage response pathways - Rev3 mutant cell line (AID 743014). Also: nearly all actives have a fitted effect of over 55% in size. Also: potency is read from the fitted curve at half-maximal effect.
Assay [2] in a line: qHTS assay for identifying genotoxic compounds that show differential cytotoxicity against isogenic chicken DT40 cell lines with known DNA damage response pathways - Rad54/Ku70 mutant cell line (AID 743015). Also: nearly all actives have a fitted effect of over 60% in size. Also: potency is read from the fitted curve at half-maximal effect. On the technique in general: In qHTS, concentration-response curves come from the screen itself.
Assay [3] in a line: qHTS assay to identify small molecule antagonists of the androgen receptor (AR) signaling pathway - cell viability counter screen (AID 743033; also: nearly all actives have a fitted effect of over 45% in size).
The subject of assay [4] is thyroid hormone receptor (rat, GH3 cells). Description: qHTS assay to identify small molecule agonists of the thyroid receptor (TR) signaling pathway (AID 743066; calls by dose curve).
A short description of assay [5]: qHTS assay to identify small molecule antagonists of the estrogen receptor alpha (ER-alpha) signaling pathway - cell viability counter screen (AID 743074; calls by dose curve; also: nearly all actives have a fitted effect of over 45% in size).
Assay [6] can be described thus: qHTS assay to identify small molecule antagonists of the estrogen receptor alpha (ER-alpha) signaling pathway using the BG1 cell line - cell viability counter screen (AID 743081).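 Also: compound given together with 17beta-estradiol as the ER stimulus; nearly all actives have a fitted effect of over 45% in size.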
Another assay deals with Aromatase (Homo sapiens) (UniProt P11511). In words: qHTS assay to identify aromatase inhibitors (AID 743083). Also: nearly all actives have a fitted effect of over 55% in size. Also: potency is read from the fitted curve at half-maximal effect.
Assay [7] can be described thus: qHTS assay for identifying genotoxic compounds that show differential cytotoxicity against isogenic chicken DT40 cell lines with known DNA damage response pathways - wild type cell line (AID 743012). Also: nearly all actives have a fitted effect of over 60% in size. Also: potency is read from the fitted curve at half-maximal effect. Put shortly: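 Luminescent ATP viability signal (CellTiter-Glo, 30 min RT) recorded after wild type DT40 cells were incubated with compounds for 40 h at 37 C/5% CO2.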

Assay [8] is described as follows: qHTS assay to identify small molecule antagonists of the androgen receptor (AR) signaling pathway using the MDA cell line - cell viability counter screen (AID 743041; also: nearly all actives have a fitted effect of over 45% in size; also: potency is read from the fitted curve at half-maximal effect). The method, boiled down: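 Using the breast carcinoma line MDA-kb2 AR-luc, test chemicals were co-incubated with R1881 for 16 h; CellTiter-Fluor reagent, added at 15.5 h, provided a fluorescence measure of live cells.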

The nature of assay [9]: qHTS assay to identify small molecule antagonists of the thyroid receptor (TR) signaling pathway - cell viability counter screen (AID 743064). Also: nearly all actives have a fitted effect of over 50% in size. Also: potency is read from the fitted curve at half-maximal effect. The method, boiled down: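 Counter screen for cytotoxicity: compound plus T3 (1 nM final) on GH3.TRE-Luc cells, 23.5 h at 37 °C, then fluorescence viability readout with CellTiter-Fluor.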
The nature of assay [10]: qHTS assay to identify small molecule antagonists of the thyroid receptor (TR) signaling pathway (AID 743065). Also: nearly all actives have a fitted effect of over 55% in size. Also: potency is read from the fitted curve at half-maximal effect. The method, boiled down:
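Antagonism measured as loss of luciferase signal in GH3 cells stably carrying a TRE-luciferase reporter, co-treated with compound and T3 (1 nM final) for 23.5 h at 37 C. Viability was read in the same well by CellTiter-Fluor.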

Assay [11] concerns the target Estrogen receptor (Homo sapiens) (UniProt P03372). Description: qHTS assay to identify small molecule antagonists of the estrogen receptor alpha (ER-alpha) signaling pathway (AID 743069; active = well fitted curve in the direction sought with a large enough effect in the signal ratio in the repeat runs, not every such curve was filed as active; inconclusive = weak or mixed curves, or effect the other way; inactive = no such curve, though single readings can be large or run the other way; the % refers to the signal ratio; also: potency is read from the fitted curve at half-maximal effect). Put shortly:
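Fluorescence intensity from a beta-lactamase FRET substrate served as the read-out. Cells: HEK293 with stably integrated ER-alpha-UAS-bla reporter. Agonist 17beta-estradiol was co-added with compounds; incubation 18 hr at 37C, substrate 2 hr at room temperature.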

The target is the same in assay [12]. In words: qHTS assay to identify small molecule agonists of the estrogen receptor alpha (ER-alpha) signaling pathway (AID 743075; calls by dose curve; also: potency is read from the fitted curve at half-maximal effect).
For assay [13] the target is unchanged. Description: qHTS assay to identify small molecule agonists of the estrogen receptor alpha (ER-alpha) signaling pathway using the BG1 cell line (AID 743079). Also: nearly all actives have a fitted effect of over 20% in size. As to conditions: BG1Luc4E2 cells, ERE-luciferase agonist, 22 h; activation: at 70.3 µM (top of the series).
The nature of assay [14]: qHTS assay to identify small molecule antagonists of the estrogen receptor alpha (ER-alpha) signaling pathway using the BG1 cell line (AID 743080; calls by dose curve;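 also: BG1 cells stimulated with 17beta-estradiol alongside compound; nearly all actives have a fitted effect of over 25% in size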; also: potency is read from the fitted curve at half-maximal effect). The method, boiled down:
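Luminescence from a 4×ERE-luciferase reporter in BG1-Luc-4E2 cells served as read-out. Cells, pre-cultured 5 days in stripped-serum phenol-red-free medium, were exposed to compound with 17beta-estradiol co-stimulation for 21.5 h at 37 C.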

Assay [15] deals with Androgen receptor (Homo sapiens) (UniProt P10275). Description: qHTS assay to identify small molecule antagonists of the androgen receptor (AR) signaling pathway (AID 743035; active = well fitted inhibition curve with a large enough effect in the signal ratio in the repeat runs, not every such curve was filed as active; inconclusive = weak or mixed curves, or effect the other way; inactive = no such curve, though single readings can be large or run the other way; the % refers to the signal ratio). The method, boiled down: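 Quantitative HTS of the Tox21 10K library used HEK293 AR-UAS-bla cells stimulated with R1881 alongside compound for 16 h at 37C, followed by beta-lactamase FRET detection (LiveBLAzer B/G, 2 h, RT).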

The target is the same in assay [16]. In words: qHTS assay to identify small molecule agonists of the androgen receptor (AR) signaling pathway (AID 743036; active = well fitted activation curve with a large enough effect in the signal ratio in the repeat runs, with a control signal flat, not every such curve was filed as active; inconclusive = weak or mixed curves, or effect the other way; inactive = no such curve, though single readings can be large or run the other way; the % refers to the signal ratio). The method, boiled down: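 In this Tox21 qHTS, 2,000 HEK293 AR-bla cells per well were incubated with compounds for 16 h at 37C and 5% CO2. Fluorescence intensity was recorded 2 h after adding LiveBLAzer B/G FRET substrate at room temperature.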

For assay [17] the target is unchanged. In words: qHTS assay to identify small molecule agonists of the androgen receptor (AR) signaling pathway using the MDA cell line (AID 743040; also: nearly all actives have a fitted effect of over 20% in size). The method, boiled down:
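Stable MMTV-luciferase reporter in MDA-kb2 cells; note the promoter carries GR as well as AR response elements. 16 h compound treatment, 37C, 0% CO2; ONE-Glo luminescence endpoint.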

Assay [18] has the same target. In words: qHTS assay to identify small molecule antagonists of the androgen receptor (AR) signaling pathway using the MDA cell line (AID 743042; also: nearly all actives have a fitted effect of over 55% in size; also: potency is read from the fitted curve at half-maximal effect). The method, boiled down: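 Antagonist mode: compounds plus R1881 agonist added to MDA-kb2 AR-luc cells, incubated 16 h at 37C. Luciferase reporter luminescence quantified, with multiplexed CellTiter-Fluor readout for cell viability.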

Each structure is given as a SMILES string. Unmarked numbers belong to inactive results. Activity calls are given as the source filed them. Unless noted, calls follow the shape of the dose curve; as a rule, active = well fitted curve in the direction sought with a large enough effect in the repeat runs; inconclusive = weak or mixed curves; inactive = no such curve, though single readings can be large; an effect the other way counts as inactive or inconclusive.
% is scaled to controls: 0 for no effect and ±100 for the full control effect.

Sequence of Androgen receptor (Homo sapiens) (P10275 whole entry, looked up): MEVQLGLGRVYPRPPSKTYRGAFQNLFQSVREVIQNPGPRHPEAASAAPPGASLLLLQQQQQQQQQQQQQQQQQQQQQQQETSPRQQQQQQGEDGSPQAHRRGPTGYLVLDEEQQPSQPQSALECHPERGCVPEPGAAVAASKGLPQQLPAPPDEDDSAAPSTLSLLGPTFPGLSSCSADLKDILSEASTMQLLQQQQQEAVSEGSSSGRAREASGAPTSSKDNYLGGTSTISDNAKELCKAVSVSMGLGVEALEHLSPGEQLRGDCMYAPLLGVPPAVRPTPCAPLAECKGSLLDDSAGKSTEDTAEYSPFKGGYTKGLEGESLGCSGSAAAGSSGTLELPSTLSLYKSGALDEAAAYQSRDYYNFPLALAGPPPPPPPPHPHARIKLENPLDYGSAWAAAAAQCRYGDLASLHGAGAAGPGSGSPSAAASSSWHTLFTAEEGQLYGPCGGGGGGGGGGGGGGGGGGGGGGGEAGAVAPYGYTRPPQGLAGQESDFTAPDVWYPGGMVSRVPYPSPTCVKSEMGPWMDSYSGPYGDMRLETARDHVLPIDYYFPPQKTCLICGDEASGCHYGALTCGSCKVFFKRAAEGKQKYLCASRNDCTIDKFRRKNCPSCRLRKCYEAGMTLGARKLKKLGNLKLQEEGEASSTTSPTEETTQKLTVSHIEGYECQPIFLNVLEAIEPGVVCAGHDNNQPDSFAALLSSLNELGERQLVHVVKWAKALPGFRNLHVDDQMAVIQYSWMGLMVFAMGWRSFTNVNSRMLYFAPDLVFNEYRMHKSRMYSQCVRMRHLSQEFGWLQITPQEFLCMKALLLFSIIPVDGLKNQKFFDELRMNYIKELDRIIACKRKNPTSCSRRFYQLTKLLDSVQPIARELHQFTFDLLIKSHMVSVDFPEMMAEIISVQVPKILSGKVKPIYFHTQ
Sequence of Estrogen receptor (Homo sapiens) (P03372 whole entry, looked up): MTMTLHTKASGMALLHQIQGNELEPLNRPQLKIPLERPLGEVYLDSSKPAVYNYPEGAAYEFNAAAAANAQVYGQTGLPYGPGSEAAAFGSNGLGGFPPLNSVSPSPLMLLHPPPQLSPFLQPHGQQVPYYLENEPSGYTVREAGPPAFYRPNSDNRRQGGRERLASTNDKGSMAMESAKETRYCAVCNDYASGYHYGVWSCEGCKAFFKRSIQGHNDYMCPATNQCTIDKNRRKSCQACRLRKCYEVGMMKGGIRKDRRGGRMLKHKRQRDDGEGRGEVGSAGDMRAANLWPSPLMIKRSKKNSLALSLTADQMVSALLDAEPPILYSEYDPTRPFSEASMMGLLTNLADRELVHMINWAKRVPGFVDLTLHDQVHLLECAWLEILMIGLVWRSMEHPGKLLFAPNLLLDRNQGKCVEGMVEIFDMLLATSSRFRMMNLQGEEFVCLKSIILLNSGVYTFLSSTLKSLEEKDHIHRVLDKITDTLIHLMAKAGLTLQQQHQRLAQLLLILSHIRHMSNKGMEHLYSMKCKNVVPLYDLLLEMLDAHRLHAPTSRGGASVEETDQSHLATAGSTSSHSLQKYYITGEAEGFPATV
Sequence of Aromatase (Homo sapiens) (P11511 whole entry, looked up): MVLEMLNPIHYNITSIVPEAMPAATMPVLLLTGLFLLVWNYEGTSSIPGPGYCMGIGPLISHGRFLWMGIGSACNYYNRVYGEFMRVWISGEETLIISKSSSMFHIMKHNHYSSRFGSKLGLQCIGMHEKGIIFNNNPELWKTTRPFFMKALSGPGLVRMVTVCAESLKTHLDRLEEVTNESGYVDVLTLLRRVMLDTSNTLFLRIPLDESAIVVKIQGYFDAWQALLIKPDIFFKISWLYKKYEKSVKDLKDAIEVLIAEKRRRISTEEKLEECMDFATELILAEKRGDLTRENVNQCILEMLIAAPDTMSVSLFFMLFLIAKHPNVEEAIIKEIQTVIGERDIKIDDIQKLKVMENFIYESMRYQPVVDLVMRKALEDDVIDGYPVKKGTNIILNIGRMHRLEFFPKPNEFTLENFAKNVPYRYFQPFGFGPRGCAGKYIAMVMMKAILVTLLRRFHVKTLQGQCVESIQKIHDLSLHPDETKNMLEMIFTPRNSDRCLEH

Consider `O=C(c1ccc(O)cc1)c1ccc(Cl)cc1`, for which the results for the Potency in [1] and in assay [2] were 62.4 µM (active) and 55.6 µM (active), respectively. The Potency entry (in assay [3]; in assay [5]; in assay [6]; in the assay with Aromatase (Homo sapiens)) was “inactive” throughout. In addition, the compound was called inactive in [4].
Regarding `CCC(=O)Oc1ccc(/C(CC)=C(\CC)c2ccc(OC(=O)CC)cc2)cc1`, the Potency in assay [7] is 48.6 µM (active); in assay [2] it was 48.6 µM (active); in [9], 54.5 µM (active); in assay [10] it was 30.6 µM (active); in [11], 54.9 µM [inconclusive] (active); in assay [12], 0.0014 µM [inconclusive] (active). Moreover, the Potency in assay [14] was 61.1 µM (active). In addition, the Potency entry (in assay [3]; in assay [8]; in assay [5]; in assay [6]; in the assay with Aromatase (Homo sapiens)) was “inactive” in each case. In addition, in assay [4], the compound was classed as inactive. For the same compound, in assay [13], the activation is 77.1% (active).
With `COc1ccc(CCC(=O)c2c(O)cc(O[C@@H]3O[C@H](CO)[C@@H](O)[C@H](O)[C@H]3O[C@@H]3O[C@@H](C)[C@H](O)[C@@H](O)[C@H]3O)cc2O)cc1O`, the Potency result in assay [7], in [2], in [3], in [15], in [16] and in [17] was “inactive” throughout. Also, the Potency result in [8], in [18], in assay [9], in assay [10], in assay [11] and in assay [5] was “inactive” throughout. Also, the Potency result (in assay [12]; in assay [13]; in assay [14]; in assay [6]; with Aromatase (Homo sapiens)) was “inactive” in each case. The compound was called inactive in [4].
Turning to `COC(=O)CC(=O)C(C)(C)C`, the Potency entry in [7], in assay [3], in [8], in assay [9], in assay [10] and in assay [11] was “inactive” in each case. In addition, the Potency result (in assay [5]; in [12]; in assay [13]; in assay [14]; in assay [6]; with Aromatase (Homo sapiens)) was “inactive” throughout. Further, the Potency in assay [1] is 61.1 µM (active). For the same compound, the compound was classed as inactive in [4].
`Cc1cc2nc3ccc(=[N+](C)C)cc-3sc2cc1N`: the Potency is 0.596 µM (active) in [7]; 2.11 µM (active) in [1]; 0.596 µM (active) in assay [2]; 8.41 µM (active) in assay [8]; 4.22 µM (active) in assay [18]; 26.6 µM (active) in assay [9]. Also, the results for the Potency (in assay [10]; with Aromatase (Homo sapiens)) were 21.1 µM (active) and 5.31 µM (active), respectively. Moreover, the Potency result in [17], in assay [5], in [12] and in [6] was “inactive” each time.
Consider `OC/C(Br)=C(\Br)CO`, for which the Potency entry in assay [7], in [1], in [2], in assay [3], in assay [9] and in assay [10] was “inactive” throughout. Moreover, the Potency result (in [11]; in assay [5]; in [12]; in [14]; in assay [6]; in the assay with Aromatase (Homo sapiens)) was “inactive” throughout. Further, the compound was classed as inactive in [4].
Turning to `CCCCCCCCSCCO`, the Potency result in [7], in [3], in [16], in assay [17], in assay [8] and in assay [18] was “inactive” throughout. Besides, the Potency result (in assay [9]; in assay [10]; in assay [5]; in assay [6]; with Aromatase (Homo sapiens)) was “inactive” each time. Moreover, the compound was called inactive in assay [4].
Turning to `CCCCCCCCCCCC[N+](C)(C)CC(=O)[O-]`, the Potency in assay [7] was 27.3 µM (active); in assay [1], 27.3 µM (active); in assay [2], 61.1 µM (active). Further, the Potency entry in assay [8], in assay [5], in assay [12], in assay [13], in [14] and in assay [6] was “inactive” throughout. Moreover, the Potency entry in the assay with Aromatase (Homo sapiens) was “inactive”. The outcome in [4] was inactive.
As to `CCOC(=N)CC(=O)OCC`, the Potency entry in assay [7], in [2], in assay [3], in assay [8], in [9] and in [10] was “inactive” throughout. Besides, the Potency result in assay [11], in assay [5], in assay [12], in assay [13], in assay [14] and in assay [6] was “inactive” in each case. Besides, the Potency entry with Aromatase (Homo sapiens) is “inactive”. The result in assay [4] was inactive.
As for `CCCOC(=O)c1ccc(N)cc1`, the Potency entry in assay [7], in assay [3], in assay [16], in assay [17], in [8] and in [18] was “inactive” each time. The Potency entry (in assay [10]; in assay [5]; in [12]; in assay [6]; in the assay with Aromatase (Homo sapiens)) was “inactive” in each case. In addition, the Potency in assay [2] was 23.7 µM (active). For the same compound, the outcome in assay [4] was inactive.
On to `CNC(=S)NC`, for which the Potency in [7] and in [2] was 61.1 µM (active) in each case. Also, the Potency result in assay [17], in [11], in [5], in assay [12], in assay [13] and in [14] was “inactive” throughout. For the same compound, the Potency entry (in assay [6]; with Aromatase (Homo sapiens)) was “inactive” in each case. Besides, the outcome in assay [4] was inactive.
With `C=CCCCCCCCCCCCCCCCC`, the activity change, negative = cytotoxicity in assay [7] was -12.1% [at 8.52 µM]; in assay [2], -0.283% [at 8.55 µM]; in assay [3] it was 0.86% [at 7.04 µM]; in assay [6], 4.81% [at 8.47 µM]. In addition, the viability change, negative = cytotoxic in assay [8] was -4.7% [at 8.47 µM]. For the same compound, in assay [9], the activity change, negative = cytotoxic was -9.44% [at 8.44 µM]. Besides, the activity, negative = inhibition in assay [10] is -26.3% [at 8.44 µM]; in assay [11] it was 10.1% [at 6.71 µM]; in the assay with Aromatase (Homo sapiens) it was 12.3% [at 8.47 µM]. Also, the results for the activation in [4], in assay [12] and in [13] were -0.275% [at 8.08 µM], -3.79% [at 6.71 µM] and 4.88% [at 8.47 µM], respectively. Moreover, the activity, negative = cytotoxicity in assay [5] is -5.03% [at 6.72 µM]. In addition, in [14], the activity change, negative = inhibition was 2.27% [at 8.47 µM].
For the compound `CCCCC/C(=C\c1ccccc1)CO`, the Potency entry in [8], in assay [5] and in assay [6] was “inactive” each time. Moreover, in [4], the compound was called inactive. The Potency with Aromatase (Homo sapiens) is 30.3 µM (active).
Regarding `CSc1ccc(Oc2ccc(S(N)(=O)=O)cc2CN(C)C)cc1C`, the Potency in assay [7] was 24.3 µM (active); in assay [1], 27.3 µM (active); in [2], 61.1 µM (active); in [9], 54.5 µM (active); in [10] it was 27.3 µM (active). The Potency entry in [16], in assay [17], in assay [8], in [12] and in assay [6] was “inactive” throughout.
For the compound `O=C(CCCN1CCC(O)(c2ccc(Br)cc2)CC1)c1ccc(F)cc1`, the Potency in [7] was 5.07 µM (active); in assay [1], 2.85 µM (active); in assay [2], 4.52 µM (active); in [10], 10.1 µM (active). In addition, the Potency result in assay [3], in assay [11], in [5], in assay [12], in assay [13] and in [14] was “inactive” in each case. Further, the Potency entry (in assay [6]; with Aromatase (Homo sapiens)) was “inactive” in each case. Also, the compound was classed as inactive in [4].

The record behind these values is PubChem BioAssay (Tox21).
